# Results filed as inconclusive are left out. Calls of active or inactive are those of the source. Unless noted, calls come from the whole dose curve; as a rule, active = well fitted activation curve with a large enough effect in the repeat runs; inconclusive = weak or mixed curves, or effect the other way; inactive = no such curve, though single readings can be large or run the other way.
# Experiment: qHTS assay to identify small molecule antagonists of the estrogen related receptor signaling pathway with the pleiotropic PPARgamma coactivator (PGC) from Tox21 10K library (AID 1224841; call rule not given here; note: actives are mostly falling curves and most rising ones were filed inactive; nearly all actives have a fitted effect of over 50% in size)
# Details: PGC/ERR reporter cell line, ONE-Glo luciferase, 18 h; series mostly up to 92.4 µM; activity, negative = inhibition: at the top concentration
# Summary of the method: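 Each well held 2,000 PGC/ERR cells, pre-incubated six hours (37 C, 5% CO2). Test substances in DMSO were added by pin tool and left for 18 h at 37 C before luciferase detection by One-Glo.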
# % is set by controls: 0 for no effect and ±100 for the full control effect; potency is the fitted concentration of half-maximal effect.
SMILES,"activity, negative = inhibition",Potency
CCOC(=O)c1ccc(NC(=O)CN2CCCCC2)cc1,50.1% [at 42.5 µM] (inactive),–
CC1CCC(C(C)CS)CC1S (centres undefined),15.3% (inactive),–
CC[C@H]1OC(=O)[C@H](C)[C@@H](O[C@H]2C[C@@](C)(OC)[C@@H](O)[C@H](C)O2)[C@H](C)[C@@H](O[C@@H]2O[C@H](C)C[C@H](N(C)C)[C@H]2O)[C@](C)(O)C[C@@H](C)/C(=N\OCOCCOC)[C@H](C)[C@@H](O)[C@]1(C)O,-25.2% [at 42.5 µM] (inactive),–
CCN(CC)c1ccc(C(=C2C=CC(=[N+](CC)CC)C=C2)c2ccc(S(=O)(=O)O)cc2S(=O)(=O)[O-])cc1,–,8.63 µM (active)
Cc1oc(=O)oc1COC(=O)[C@@H]1N2C(=O)[C@@H](NC(=O)[C@H](N)c3ccccc3)[C@H]2SC1(C)C,3.95% [at 42.5 µM] (inactive),–
CC(C)(C)S,-4.13% (inactive),–
C1=CCC2CC=CC2C1 (centres undefined),-16.4% (inactive),–
CC(=O)NNC(C)=O,6% (inactive),–
O=C(O)c1cc(Cl)cc(Cl)c1O,-29.2% (inactive),–
C=CC(=O)NC(C)C,4.53% (inactive),–
CC(=O)OCCC(C)CC(C)(C)C (centres undefined),-10.2% (inactive),–
CCCCOC(=O)CCCCC(=O)OCCCC,-0.784% (inactive),–
CCCCC(CC)COS(=O)(=O)O (centres undefined),0.275% (inactive),–
COC(C)(C)OC,-7.41% (inactive),–
COc1ccc(C2C(=O)c3ccccc3C2=O)cc1,90.3% [at 42.5 µM] (inactive),–
CCCCCCC(O)CCOC(C)=O (centres undefined),5.29% [at 240 µM] (inactive),–
O=C(O)CCS,11.3% (inactive),–

# Experiment: qHTS assay to identify small molecule agonists of the estrogen related receptor signaling pathway with the pleiotropic PPARgamma coactivator (PGC) from Tox21 10K library (AID 1224842); note: nearly all actives have a fitted effect of over 15% in size
# Details: PGC/ERR reporter cell line, luciferase ONE-Glo, 18 h; series mostly up to 92.4 µM; activation: at the top concentration
# Summary of the method: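 PGC/ERR reporter cell line, 2,000 cells per well, incubated 6 h at 37 C before 23 nL compound in DMSO was added. After 18 h at 37 C, One-Glo luminescence read following 30 min at room temperature.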
SMILES,activation,Potency
CC[C@H]1OC(=O)[C@H](C)[C@@H](O[C@H]2C[C@@](C)(OC)[C@@H](O)[C@H](C)O2)[C@H](C)[C@@H](O[C@@H]2O[C@H](C)C[C@H](N(C)C)[C@H]2O)[C@](C)(O)C[C@@H](C)/C(=N\OCOCCOC)[C@H](C)[C@@H](O)[C@]1(C)O,-7.92% [at 42.5 µM] (inactive),–
CCN(CC)c1ccc(C(=C2C=CC(=[N+](CC)CC)C=C2)c2ccc(S(=O)(=O)O)cc2S(=O)(=O)[O-])cc1,-26.3% (inactive),–
Cc1oc(=O)oc1COC(=O)[C@@H]1N2C(=O)[C@@H](NC(=O)[C@H](N)c3ccccc3)[C@H]2SC1(C)C,1.58% [at 42.5 µM] (inactive),–
CC(C)(C)S,-2.96% (inactive),–
C1=CCC2CC=CC2C1 (centres undefined),-5.33% (inactive),–
COc1ccc(C(=O)NCc2ccc(OCCN(C)C)cc2)cc1OC,-7.29% [at 42.5 µM] (inactive),–
CC(=O)NNC(C)=O,2.08% (inactive),–
O=C(O)c1cc(Cl)cc(Cl)c1O,-8.97% (inactive),–
C=CC(=O)NC(C)C,2.12% (inactive),–
CC(=O)OCCC(C)CC(C)(C)C (centres undefined),-3.03% (inactive),–
CCCCOC(=O)CCCCC(=O)OCCCC,0.0739% (inactive),–
CCCCC(CC)COS(=O)(=O)O (centres undefined),0.0923% (inactive),–
COC(C)(C)OC,0.96% (inactive),–
COc1ccc(C2C(=O)c3ccccc3C2=O)cc1,–,10.6 µM (active)
CCCCCCC(O)CCOC(C)=O (centres undefined),1.86% [at 240 µM] (inactive),–
O=C(O)CCS,3.72% (inactive),–
CCN(CC)C(=O)N1CCN(C)CC1,1.18% [at 42.5 µM] (inactive),–

# Reference: PubChem BioAssay (Tox21)
